Experiments:
Assay in all cases: log2 ratio of Biotin-Ahx-Ub-VS probe labelling (fragment/DMSO); higher = less target engagement (more negative = stronger competition), active = hit call of the paper (q ≤ 0.05, log2 ratio ≤ -1)
Settings in all cases: compound concentration: 200 uM; treatment time: 3 h
USP19 = biological target: T1, USP19 (UniProt O94966)
T1 sequence (whole entry): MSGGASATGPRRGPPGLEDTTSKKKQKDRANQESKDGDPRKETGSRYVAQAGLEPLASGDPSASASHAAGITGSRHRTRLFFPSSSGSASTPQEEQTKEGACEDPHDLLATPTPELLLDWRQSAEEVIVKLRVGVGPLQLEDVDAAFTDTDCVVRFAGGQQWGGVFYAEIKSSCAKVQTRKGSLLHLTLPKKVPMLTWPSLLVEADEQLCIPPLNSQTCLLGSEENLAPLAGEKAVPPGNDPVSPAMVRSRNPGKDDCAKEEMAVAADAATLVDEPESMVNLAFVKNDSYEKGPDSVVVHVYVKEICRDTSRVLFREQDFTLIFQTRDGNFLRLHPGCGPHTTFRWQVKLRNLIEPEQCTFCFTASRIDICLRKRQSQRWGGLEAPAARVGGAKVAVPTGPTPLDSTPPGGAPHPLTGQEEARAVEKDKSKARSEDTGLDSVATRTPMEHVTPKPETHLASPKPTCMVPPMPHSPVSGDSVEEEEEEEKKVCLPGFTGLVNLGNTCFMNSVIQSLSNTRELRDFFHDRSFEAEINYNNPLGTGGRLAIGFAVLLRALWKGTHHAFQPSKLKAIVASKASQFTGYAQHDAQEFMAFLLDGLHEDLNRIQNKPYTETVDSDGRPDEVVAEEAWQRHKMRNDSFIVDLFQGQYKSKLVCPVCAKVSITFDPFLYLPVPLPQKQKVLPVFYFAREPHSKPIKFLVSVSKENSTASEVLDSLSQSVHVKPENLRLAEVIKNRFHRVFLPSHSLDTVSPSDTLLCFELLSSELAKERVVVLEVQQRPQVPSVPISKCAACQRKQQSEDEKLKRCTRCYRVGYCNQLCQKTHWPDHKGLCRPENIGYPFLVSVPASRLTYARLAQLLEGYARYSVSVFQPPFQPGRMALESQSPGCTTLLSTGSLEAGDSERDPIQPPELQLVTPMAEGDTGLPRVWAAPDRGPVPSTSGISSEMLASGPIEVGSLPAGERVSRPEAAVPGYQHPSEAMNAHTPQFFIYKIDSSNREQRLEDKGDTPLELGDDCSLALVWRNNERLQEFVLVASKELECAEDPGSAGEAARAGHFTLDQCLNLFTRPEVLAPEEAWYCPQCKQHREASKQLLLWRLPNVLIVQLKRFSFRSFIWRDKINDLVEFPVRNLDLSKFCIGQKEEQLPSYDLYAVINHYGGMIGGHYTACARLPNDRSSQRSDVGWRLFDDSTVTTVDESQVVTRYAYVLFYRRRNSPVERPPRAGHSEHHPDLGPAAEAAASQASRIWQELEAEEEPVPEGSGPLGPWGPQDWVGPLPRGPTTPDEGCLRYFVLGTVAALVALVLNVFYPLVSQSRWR
Outline: (§1)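 Each value is an average log2 ratio of fragment to vehicle, tested by unpaired t-test. The underlying Spectronaut label-free quantities were global-median-normalised, and only proteins with ≥2 unique peptides were included. Triplicate HEK293T lysate samples (495 µg) were exposed to fragment at 200 µM or vehicle for 3 h, then to Biotin-Ahx-Ub-VS at 0.5 µM final for 1 h, before NeutrAvidin enrichment of labelled DUBs, LysC and trypsin digestion, and diaPASEF LC-MS/MS.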

USP22 = biological target: T2, USP22 (UniProt Q9UPT9)
T2 sequence (whole entry): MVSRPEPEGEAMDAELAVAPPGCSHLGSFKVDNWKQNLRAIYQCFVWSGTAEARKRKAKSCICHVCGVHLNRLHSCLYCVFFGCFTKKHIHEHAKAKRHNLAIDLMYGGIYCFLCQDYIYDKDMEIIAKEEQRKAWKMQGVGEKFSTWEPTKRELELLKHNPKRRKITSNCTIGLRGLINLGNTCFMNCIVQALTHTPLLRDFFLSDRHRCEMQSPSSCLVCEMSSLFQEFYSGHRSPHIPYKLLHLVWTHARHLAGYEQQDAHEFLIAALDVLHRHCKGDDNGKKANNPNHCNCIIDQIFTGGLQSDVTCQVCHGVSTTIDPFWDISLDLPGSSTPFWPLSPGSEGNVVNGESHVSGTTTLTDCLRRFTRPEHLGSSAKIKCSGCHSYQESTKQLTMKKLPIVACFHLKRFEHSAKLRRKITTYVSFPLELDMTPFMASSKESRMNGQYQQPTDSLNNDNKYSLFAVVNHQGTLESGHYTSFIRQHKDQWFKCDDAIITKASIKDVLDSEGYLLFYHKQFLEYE
Outline: as §1

USP24 = USP24 (UniProt Q9UPU5)
USP24, sequence (Q9UPU5 whole entry): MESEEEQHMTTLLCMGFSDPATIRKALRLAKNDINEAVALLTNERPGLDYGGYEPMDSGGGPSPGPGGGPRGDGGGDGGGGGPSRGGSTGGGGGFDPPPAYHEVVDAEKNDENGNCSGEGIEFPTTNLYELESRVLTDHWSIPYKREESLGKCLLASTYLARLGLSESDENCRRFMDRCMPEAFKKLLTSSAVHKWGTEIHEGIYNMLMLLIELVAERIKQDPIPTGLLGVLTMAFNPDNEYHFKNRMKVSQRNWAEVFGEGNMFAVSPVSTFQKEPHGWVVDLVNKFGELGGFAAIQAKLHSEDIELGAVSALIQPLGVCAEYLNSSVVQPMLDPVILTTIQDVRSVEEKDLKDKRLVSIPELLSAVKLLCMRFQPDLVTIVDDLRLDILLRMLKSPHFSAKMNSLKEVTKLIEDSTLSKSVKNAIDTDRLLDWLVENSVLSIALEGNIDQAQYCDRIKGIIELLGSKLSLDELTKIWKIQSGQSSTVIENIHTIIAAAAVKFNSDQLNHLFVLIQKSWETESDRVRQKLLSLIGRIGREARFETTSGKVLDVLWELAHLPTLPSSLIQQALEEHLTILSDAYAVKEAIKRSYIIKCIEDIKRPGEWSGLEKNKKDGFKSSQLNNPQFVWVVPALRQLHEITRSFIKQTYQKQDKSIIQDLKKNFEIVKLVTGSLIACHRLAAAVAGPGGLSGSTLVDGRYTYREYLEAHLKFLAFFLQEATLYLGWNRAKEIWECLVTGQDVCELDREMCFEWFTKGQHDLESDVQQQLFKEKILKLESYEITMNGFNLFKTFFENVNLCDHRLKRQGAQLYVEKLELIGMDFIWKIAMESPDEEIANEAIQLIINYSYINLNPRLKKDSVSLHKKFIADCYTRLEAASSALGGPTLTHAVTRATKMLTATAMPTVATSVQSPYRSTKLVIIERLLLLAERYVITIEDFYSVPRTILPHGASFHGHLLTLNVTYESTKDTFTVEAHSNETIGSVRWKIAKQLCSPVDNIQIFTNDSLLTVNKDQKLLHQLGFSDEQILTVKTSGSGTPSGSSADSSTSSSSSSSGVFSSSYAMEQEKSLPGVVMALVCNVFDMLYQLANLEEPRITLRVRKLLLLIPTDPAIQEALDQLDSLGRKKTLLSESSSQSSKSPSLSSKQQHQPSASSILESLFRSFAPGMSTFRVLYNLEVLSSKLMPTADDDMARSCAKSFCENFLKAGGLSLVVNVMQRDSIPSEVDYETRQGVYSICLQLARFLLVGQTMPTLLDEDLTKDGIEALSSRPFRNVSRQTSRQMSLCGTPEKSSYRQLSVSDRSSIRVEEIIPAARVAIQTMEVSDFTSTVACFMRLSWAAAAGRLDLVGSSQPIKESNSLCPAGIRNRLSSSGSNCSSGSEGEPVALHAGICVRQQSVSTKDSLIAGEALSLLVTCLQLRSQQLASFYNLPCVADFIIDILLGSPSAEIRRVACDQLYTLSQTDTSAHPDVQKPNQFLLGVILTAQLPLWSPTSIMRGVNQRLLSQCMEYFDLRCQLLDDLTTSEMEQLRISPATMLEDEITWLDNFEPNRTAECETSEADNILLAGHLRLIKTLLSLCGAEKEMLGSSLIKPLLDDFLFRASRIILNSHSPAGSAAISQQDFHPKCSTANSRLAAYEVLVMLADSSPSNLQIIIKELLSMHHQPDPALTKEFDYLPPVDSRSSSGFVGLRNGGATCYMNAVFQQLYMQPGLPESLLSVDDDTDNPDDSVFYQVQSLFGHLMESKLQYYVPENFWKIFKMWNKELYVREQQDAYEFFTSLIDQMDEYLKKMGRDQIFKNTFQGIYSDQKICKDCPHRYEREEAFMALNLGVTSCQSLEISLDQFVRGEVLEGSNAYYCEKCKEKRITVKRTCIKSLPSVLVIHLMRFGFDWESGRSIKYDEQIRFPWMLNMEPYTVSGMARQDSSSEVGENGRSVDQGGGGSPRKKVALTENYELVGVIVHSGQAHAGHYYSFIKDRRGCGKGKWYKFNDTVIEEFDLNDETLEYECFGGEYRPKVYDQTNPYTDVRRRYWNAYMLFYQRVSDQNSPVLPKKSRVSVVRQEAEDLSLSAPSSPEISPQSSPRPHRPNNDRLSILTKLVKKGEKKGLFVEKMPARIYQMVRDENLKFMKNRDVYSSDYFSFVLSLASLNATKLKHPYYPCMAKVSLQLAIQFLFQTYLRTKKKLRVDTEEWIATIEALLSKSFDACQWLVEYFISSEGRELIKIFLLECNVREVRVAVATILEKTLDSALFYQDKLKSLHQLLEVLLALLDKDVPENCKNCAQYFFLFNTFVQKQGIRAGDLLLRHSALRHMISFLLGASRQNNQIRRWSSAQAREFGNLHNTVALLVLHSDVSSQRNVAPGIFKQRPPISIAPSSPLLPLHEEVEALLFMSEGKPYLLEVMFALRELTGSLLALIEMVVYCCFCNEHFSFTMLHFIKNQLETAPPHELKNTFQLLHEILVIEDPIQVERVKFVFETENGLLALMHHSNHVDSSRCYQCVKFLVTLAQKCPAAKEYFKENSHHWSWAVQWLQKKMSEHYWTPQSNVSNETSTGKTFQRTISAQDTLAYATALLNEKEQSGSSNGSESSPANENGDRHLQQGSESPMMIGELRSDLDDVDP
Outline: as §1

USP25 = biological target: T3, USP25 (UniProt Q9UHP3)
T3 sequence (whole entry): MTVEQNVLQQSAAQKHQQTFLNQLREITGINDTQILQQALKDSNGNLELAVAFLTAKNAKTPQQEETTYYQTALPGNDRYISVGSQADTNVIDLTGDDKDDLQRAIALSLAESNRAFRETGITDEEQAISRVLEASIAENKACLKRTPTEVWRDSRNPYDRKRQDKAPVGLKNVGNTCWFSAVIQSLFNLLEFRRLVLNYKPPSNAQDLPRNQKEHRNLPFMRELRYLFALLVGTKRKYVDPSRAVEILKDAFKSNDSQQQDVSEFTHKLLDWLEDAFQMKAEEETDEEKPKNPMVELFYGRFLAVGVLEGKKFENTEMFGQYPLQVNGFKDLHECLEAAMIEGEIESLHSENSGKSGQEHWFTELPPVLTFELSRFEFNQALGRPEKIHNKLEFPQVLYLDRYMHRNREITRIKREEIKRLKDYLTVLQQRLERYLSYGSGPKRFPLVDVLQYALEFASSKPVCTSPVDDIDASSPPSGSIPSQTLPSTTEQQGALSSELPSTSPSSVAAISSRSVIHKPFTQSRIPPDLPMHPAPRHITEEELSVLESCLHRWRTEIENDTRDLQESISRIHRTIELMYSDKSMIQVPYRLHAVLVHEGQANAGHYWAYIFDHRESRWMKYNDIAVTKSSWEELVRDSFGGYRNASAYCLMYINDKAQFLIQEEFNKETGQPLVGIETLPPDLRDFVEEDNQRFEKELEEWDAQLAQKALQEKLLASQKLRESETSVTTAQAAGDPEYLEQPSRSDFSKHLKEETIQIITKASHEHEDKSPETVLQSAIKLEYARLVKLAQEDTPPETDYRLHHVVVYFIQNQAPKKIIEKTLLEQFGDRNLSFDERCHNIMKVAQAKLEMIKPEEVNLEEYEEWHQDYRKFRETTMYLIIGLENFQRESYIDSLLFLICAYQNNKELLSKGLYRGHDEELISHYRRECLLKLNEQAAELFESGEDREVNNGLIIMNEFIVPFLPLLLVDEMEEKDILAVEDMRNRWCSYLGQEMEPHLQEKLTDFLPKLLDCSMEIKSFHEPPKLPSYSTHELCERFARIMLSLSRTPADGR
Outline: as §1

USP28 = biological target: T4, USP28 (UniProt Q96RU2)
T4 sequence (whole entry): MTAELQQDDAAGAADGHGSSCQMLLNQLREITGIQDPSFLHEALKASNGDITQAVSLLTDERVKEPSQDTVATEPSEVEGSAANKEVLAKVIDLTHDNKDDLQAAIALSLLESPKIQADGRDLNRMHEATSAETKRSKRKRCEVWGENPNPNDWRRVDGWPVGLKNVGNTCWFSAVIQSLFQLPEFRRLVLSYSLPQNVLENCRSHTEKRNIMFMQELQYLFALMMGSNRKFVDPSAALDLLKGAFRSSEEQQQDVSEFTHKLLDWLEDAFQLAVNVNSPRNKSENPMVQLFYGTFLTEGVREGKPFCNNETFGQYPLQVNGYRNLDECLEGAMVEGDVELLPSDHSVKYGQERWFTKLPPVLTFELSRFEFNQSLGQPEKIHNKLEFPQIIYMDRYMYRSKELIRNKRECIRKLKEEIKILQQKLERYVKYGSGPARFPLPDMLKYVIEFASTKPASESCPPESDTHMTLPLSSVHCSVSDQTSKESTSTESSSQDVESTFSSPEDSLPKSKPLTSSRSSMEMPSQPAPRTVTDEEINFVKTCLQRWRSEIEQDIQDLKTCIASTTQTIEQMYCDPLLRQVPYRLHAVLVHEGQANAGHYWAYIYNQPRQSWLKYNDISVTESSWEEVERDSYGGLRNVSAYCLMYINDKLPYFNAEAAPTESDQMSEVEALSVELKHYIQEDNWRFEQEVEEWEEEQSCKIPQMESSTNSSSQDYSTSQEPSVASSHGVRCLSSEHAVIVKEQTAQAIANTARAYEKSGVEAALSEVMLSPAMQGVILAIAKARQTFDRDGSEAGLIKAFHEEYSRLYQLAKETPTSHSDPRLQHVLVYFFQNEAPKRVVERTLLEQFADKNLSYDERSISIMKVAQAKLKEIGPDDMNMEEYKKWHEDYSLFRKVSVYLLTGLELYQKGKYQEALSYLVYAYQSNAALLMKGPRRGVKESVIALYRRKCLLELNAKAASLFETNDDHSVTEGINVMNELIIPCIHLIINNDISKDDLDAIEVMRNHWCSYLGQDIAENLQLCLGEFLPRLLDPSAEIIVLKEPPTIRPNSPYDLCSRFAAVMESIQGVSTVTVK
Outline: as §1

Measured: log2 ratio of Biotin-Ahx-Ub-VS probe labelling

NC(=O)C(Cc1ccccc1)NC(=O)CCl (stereo not given)
inactive: USP19 -0.0793 | USP22 -0.0897 | USP24 -0.0605 | USP25 -0.291 | USP28 -0.39
